Assay results taken from PubChem BioAssay (EPA / NIEHS).
Results filed as inconclusive are left out. The source holds several records for some structures; these can differ, active in one and inactive in another. Active and inactive are the calls of the source. How the source made its calls, unless noted: active means hit-call score of the fitted dose curve at least 0.9, where 1 is the maximum; inactive means score below 0.9.

The compounds below were run on E-selectin (Homo sapiens) (UniProt P16581) (assay: BSK_3C_Eselectin: BioMAP Diversity Plus: 3C Assay for Eselectin Biomarker Activity (AID 2283015;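 on outcome: cell surface E-selectin protein quantified by ELISA 24 h after dosing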)). Conditions: primary human endothelial cells (HUVEC); actives raise or lower the signal.
Sequence of E-selectin (Homo sapiens) (P16581 whole entry, looked up): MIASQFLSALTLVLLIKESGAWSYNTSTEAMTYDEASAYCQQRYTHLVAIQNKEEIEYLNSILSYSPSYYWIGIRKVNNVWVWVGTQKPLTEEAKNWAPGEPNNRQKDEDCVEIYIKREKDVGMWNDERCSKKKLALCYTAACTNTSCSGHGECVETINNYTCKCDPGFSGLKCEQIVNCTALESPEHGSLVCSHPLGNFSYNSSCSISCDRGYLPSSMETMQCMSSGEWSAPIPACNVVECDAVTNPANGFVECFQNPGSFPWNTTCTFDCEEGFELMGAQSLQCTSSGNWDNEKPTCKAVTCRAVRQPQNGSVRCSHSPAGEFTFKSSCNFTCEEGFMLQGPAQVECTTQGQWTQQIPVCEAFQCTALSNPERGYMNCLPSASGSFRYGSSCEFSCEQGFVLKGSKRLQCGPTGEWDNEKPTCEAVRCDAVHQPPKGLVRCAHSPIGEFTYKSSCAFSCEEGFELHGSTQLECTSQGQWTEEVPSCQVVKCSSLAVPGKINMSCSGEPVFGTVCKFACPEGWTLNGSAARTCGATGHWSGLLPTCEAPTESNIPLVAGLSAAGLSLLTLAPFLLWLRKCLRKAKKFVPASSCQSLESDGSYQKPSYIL
In short: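 Endpoint derived by bidirectional fitting against DMSO vehicle; signal is ELISA-detected E-selectin from primary HUVEC at 24 h post-dosing, with parallel SRB staining (0.1% SRB, 560 nm) flagging cytotoxicity.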
In the case of `C=C(C)C(=O)OCCOCCOCCOC(=O)C(=C)C`, the outcome is reported as “inactive”. With `C[C@@H]1CCN(C(=O)[C@H](CCCN=C(N)N)NS(=O)(=O)c2cccc3c2NC[C@H](C)C3)[C@@H](C(=O)O)C1` the outcome was “inactive”. `C=C(C)C(=O)OCCOCCOCCOCCOC(=O)C(=C)C` was tested, and the outcome was “inactive”. `CCN(CC)C(=O)N(CC)CC` was tested, and the outcome was “inactive”. In the case of `CC(CN=Cc1ccccc1O)N=Cc1ccccc1O` (stereo unspecified), the outcome is reported as “inactive”. In the case of `C=C(C)C(=O)OCC(CC)(COC(=O)C(=C)C)COC(=O)C(=C)C`, the AC50 is reported as 26.3 µM (active).

The compounds below were run on Interleukin-1 alpha (IL1a), IL1A (gene 3552) (assay: BSK_BE3C_IL1a: BioMAP Diversity Plus: BE3C Assay for Interleukin-1 alpha (IL1a) Biomarker Activity (AID 2283016)). Conditions: primary human bronchial epithelial cells; actives raise or lower the signal.
In short: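 Signal from IL-1a ELISA, taken 24 h after chemical dosing of human bronchial epithelial cells, is compared with DMSO as baseline using bidirectional curve fitting.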
With `C=C(C)C(=O)OCCOCCOCCOC(=O)C(=C)C` the outcome was “inactive”. For `C[C@@H]1CCN(C(=O)[C@H](CCCN=C(N)N)NS(=O)(=O)c2cccc3c2NC[C@H](C)C3)[C@@H](C(=O)O)C1`, the outcome was “inactive”. In the case of `C=C(C)C(=O)OCCOCCOCCOCCOC(=O)C(=C)C`, the outcome is reported as “inactive”. `CCN(CC)C(=O)N(CC)CC` was tested, and the outcome was “inactive”. In the case of `CC(CN=Cc1ccccc1O)N=Cc1ccccc1O` (stereo unspecified), the outcome is reported as “inactive”. `C=C(C)C(=O)OCC(CC)(COC(=O)C(=C)C)COC(=O)C(=C)C` was tested, and the outcome was “inactive”.

These compounds were tested on Monocyte Chemoattractant Protein-1 (MCP1), CCL2 (gene 6347) (assay: BSK_3C_MCP1: BioMAP Diversity Plus: 3C Assay for Monocyte Chemoattractant Protein-1 (MCP1) Biomarker Activity (AID 2283017)). Conditions: primary human endothelial cells (HUVEC); actives raise or lower the signal.
In short: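 Using human vascular primary endothelium, researchers measured MCP-1 by ELISA 24 h after treatment, with DMSO serving as negative control for bidirectional fitting.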
`C=C(C)C(=O)OCCOCCOCCOC(=O)C(=C)C` was tested, and the outcome was “inactive”. For `C[C@@H]1CCN(C(=O)[C@H](CCCN=C(N)N)NS(=O)(=O)c2cccc3c2NC[C@H](C)C3)[C@@H](C(=O)O)C1`, the outcome was “inactive”. For `C=C(C)C(=O)OCCOCCOCCOCCOC(=O)C(=C)C`, the outcome was “inactive”. `CCN(CC)C(=O)N(CC)CC` was tested, and the outcome was “inactive”. For `CC(CN=Cc1ccccc1O)N=Cc1ccccc1O` (stereo unspecified), the outcome was “inactive”. In the case of `C=C(C)C(=O)OCC(CC)(COC(=O)C(=C)C)COC(=O)C(=C)C`, the outcome is reported as “inactive”.

Each compound was assayed on Monocyte Chemoattractant Protein-1 (MCP1), CCL2 (gene 6347) (assay: BSK_4H_MCP1: BioMAP Diversity Plus: 4H Assay for Monocyte Chemoattractant Protein-1 (MCP1) Biomarker Activity (AID 2283018)). Conditions: primary human endothelial cells (HUVEC); actives raise or lower the signal.
In short: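 Endothelial cells from umbilical vein were treated with test chemical, then after 24 h MCP-1 levels were quantified by ELISA; endpoint values came from bidirectional fitting with DMSO as baseline of activity.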
With `C=C(C)C(=O)OCCOCCOCCOC(=O)C(=C)C` the outcome was “inactive”. In the case of `C[C@@H]1CCN(C(=O)[C@H](CCCN=C(N)N)NS(=O)(=O)c2cccc3c2NC[C@H](C)C3)[C@@H](C(=O)O)C1`, the outcome is reported as “inactive”. `C=C(C)C(=O)OCCOCCOCCOCCOC(=O)C(=C)C` was tested, and the outcome was “inactive”. `CCN(CC)C(=O)N(CC)CC` was tested, and the outcome was “inactive”. In the case of `CC(CN=Cc1ccccc1O)N=Cc1ccccc1O` (stereo unspecified), the outcome is reported as “inactive”. For `C=C(C)C(=O)OCC(CC)(COC(=O)C(=C)C)COC(=O)C(=C)C`, the outcome was “inactive”.

These compounds were tested on Human Leukocyte Antigen - DR isotype (HLADR), HLA-DRA (gene 3122) (assay: BSK_3C_HLADR: BioMAP Diversity Plus: 3C Assay for Human Leukocyte Antigen - DR isotype (HLADR) Biomarker Activity (AID 2283019;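 on outcome: ELISA of cell-surface HLA-DR on HUVEC 24 h after dosing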)). Conditions: primary human endothelial cells (HUVEC); actives raise or lower the signal.
In short: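 Compound added to primary HUVEC cultures, 24 h incubation, then HLA-DR determined by ELISA; endpoint derived by bidirectional fitting relative to DMSO negative control.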
`C=C(C)C(=O)OCCOCCOCCOC(=O)C(=C)C` was tested, and the outcome was “inactive”. With `C[C@@H]1CCN(C(=O)[C@H](CCCN=C(N)N)NS(=O)(=O)c2cccc3c2NC[C@H](C)C3)[C@@H](C(=O)O)C1` the outcome was “inactive”. With `C=C(C)C(=O)OCCOCCOCCOCCOC(=O)C(=C)C` the outcome was “inactive”. For `CCN(CC)C(=O)N(CC)CC`, the outcome was “inactive”. With `CC(CN=Cc1ccccc1O)N=Cc1ccccc1O` (stereo unspecified) the outcome was “inactive”. `C=C(C)C(=O)OCC(CC)(COC(=O)C(=C)C)COC(=O)C(=C)C` was tested, and the AC50 was 19.7 µM (active).

These compounds were tested on Interleukin-8 (IL8), CXCL8 (gene 3576) (assay: BSK_3C_IL8: BioMAP Diversity Plus: 3C Assay for Interleukin-8 (IL8) Biomarker Activity (AID 2283020)). Conditions: primary human endothelial cells (HUVEC); actives raise or lower the signal.
In short: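 Endothelial primary cells of human umbilical vein origin are dosed with chemical; after 24 h the IL-8 biomarker is measured by ELISA, and concentration–response is fitted in both directions versus DMSO.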
With `C=C(C)C(=O)OCCOCCOCCOC(=O)C(=C)C` the outcome was “inactive”. In the case of `C[C@@H]1CCN(C(=O)[C@H](CCCN=C(N)N)NS(=O)(=O)c2cccc3c2NC[C@H](C)C3)[C@@H](C(=O)O)C1`, the outcome is reported as “inactive”. With `C=C(C)C(=O)OCCOCCOCCOCCOC(=O)C(=C)C` the outcome was “inactive”. `CCN(CC)C(=O)N(CC)CC` was tested, and the outcome was “inactive”. For `CC(CN=Cc1ccccc1O)N=Cc1ccccc1O` (stereo unspecified), the AC50 was 0.16 µM (active) and the outcome was “inactive”. With `C=C(C)C(=O)OCC(CC)(COC(=O)C(=C)C)COC(=O)C(=C)C` the outcome was “inactive”.

Each compound was assayed on Monokine induced gamma interferon (MIG), CXCL9 (gene 4283) (assay: BSK_3C_MIG: BioMAP Diversity Plus: 3C Assay for Monokine induced gamma interferon (MIG) Biomarker Activity (AID 2283021)). Conditions: primary human endothelial cells (HUVEC); actives raise or lower the signal.
In short: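 Endothelial primary cells (human umbilical vein) are dosed with test chemical in the 3C system. MIG levels are measured by ELISA at 24 h and fitted in both directions relative to DMSO.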
For `C=C(C)C(=O)OCCOCCOCCOC(=O)C(=C)C`, the outcome was “inactive”. For `C[C@@H]1CCN(C(=O)[C@H](CCCN=C(N)N)NS(=O)(=O)c2cccc3c2NC[C@H](C)C3)[C@@H](C(=O)O)C1`, the outcome was “inactive”. For `C=C(C)C(=O)OCCOCCOCCOCCOC(=O)C(=C)C`, the outcome was “inactive”. `CCN(CC)C(=O)N(CC)CC` was tested, and the outcome was “inactive”. In the case of `CC(CN=Cc1ccccc1O)N=Cc1ccccc1O` (stereo unspecified), the outcome is reported as “inactive”. For `C=C(C)C(=O)OCC(CC)(COC(=O)C(=C)C)COC(=O)C(=C)C`, the outcome was “inactive”.

What follows are compounds tested against human Vitamin D Receptor (VDR), VDR (gene 7421) (UniProt P11473) (assay: ATG_VDR_TRANS: Attagene TRANS-FACTORIAL HepG2 Assay for human Vitamin D Receptor (VDR) (AID 2283022; active means hit-call score of the fitted dose curve at least 0.9, where 1 is the maximum)). Conditions: not given.
Sequence of human Vitamin D Receptor (VDR), VDR (gene 7421) (P11473 whole entry, looked up): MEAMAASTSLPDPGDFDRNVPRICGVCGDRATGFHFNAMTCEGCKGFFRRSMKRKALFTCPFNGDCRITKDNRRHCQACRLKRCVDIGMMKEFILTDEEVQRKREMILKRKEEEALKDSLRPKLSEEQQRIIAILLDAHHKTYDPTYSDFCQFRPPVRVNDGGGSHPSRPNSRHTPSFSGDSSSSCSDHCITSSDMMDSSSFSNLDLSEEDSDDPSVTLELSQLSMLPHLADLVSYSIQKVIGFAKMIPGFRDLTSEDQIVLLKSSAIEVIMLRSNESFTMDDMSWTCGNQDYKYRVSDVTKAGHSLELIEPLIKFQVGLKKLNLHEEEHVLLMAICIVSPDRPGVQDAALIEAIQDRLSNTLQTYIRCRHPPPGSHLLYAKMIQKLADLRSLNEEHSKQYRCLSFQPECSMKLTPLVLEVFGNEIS
In short: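 Multiplexed TRANS reporter in HepG2; 24 h treatment; reporter mRNA by RT-PCR plus capillary electrophoresis; upregulation scored relative to DMSO.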
With `O=C(c1ccccc1)C(O)c1ccccc1` (stereo unspecified) the outcome was “inactive”. For `COc1ccc(N=Nc2cc(C)c(N=Nc3ccc(S(=O)(=O)O)cc3)cc2OC)cc1`, the outcome was “inactive”. `CCC1(c2ccccc2)C(=O)NCNC1=O` was tested, and the outcome was “inactive”. For `O=Cc1ccccc1S(=O)(=O)O`, the outcome was “inactive”. In the case of `CC1(C)COCN1`, the outcome is reported as “inactive”. With `O=[N+]([O-])c1cccc(Cl)c1` the outcome was “inactive”. `CCOC(=O)C1OC1c1ccccc1` (stereo unspecified) was tested, and the outcome was “inactive”. For `CCN(CC)C(=O)N(CC)CC`, the outcome was “inactive”. `CCCCC1(COC(=O)CCC(=O)O)C(=O)N(c2ccccc2)N(c2ccccc2)C1=O` was tested, and the outcome was “inactive”. In the case of `NC1CCCCC1N` (stereo unspecified), the outcome is reported as “inactive”. In the case of `Cc1cc(=O)oc2cc(N(C)C)ccc12`, the outcome is reported as “inactive”. `CCCC1O[C@@H]2C[C@H]3[C@@H]4CCC5=CC(=O)C=C[C@]5(C)[C@H]4[C@@H](O)C[C@]3(C)[C@]2(C(=O)CO)O1` (stereo partly specified) was tested, and the outcome was “inactive”. In the case of `CC(C)Nc1nc(N)nc(Cl)n1`, the outcome is reported as “inactive”. In the case of `[Cl][Au]([Cl])[Cl]`, the outcome is reported as “inactive”. In the case of `OC[C@H]1O[C@@H](Oc2ccc(O)cc2)[C@H](O)[C@@H](O)[C@@H]1O`, the outcome is reported as “inactive”. With `CCNCCO` the outcome was “inactive”. With `COCCOC(=O)c1ccccc1C(=O)OCCOC` the outcome was “inactive”. For `C=C(C)C(=O)OCCOC1CC2CC1C1C=CCC21` (stereo unspecified), the outcome was “inactive”.
